mcGAS MS inh: inhibitors of Mus musculus cyclic GMP-AMP synthase, initial high-throughput assay, cell-free, RapidFire MS; Q8C6L5; recombinant mouse cGAS, cGAMP by RapidFire MS; inhibition, % at 12.5 µM; 0.18% of 130,000 active; AID 1259397, 2018;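 active = inhibition of cGAS enzyme activity at or above 60%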;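 also: enzyme stimulated by 45 bp dsDNA with ATP and GTP substrates; cGAMP share of summed cGAMP plus half ATP and half GTP signals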
Target sequence (Q8C6L5 whole entry, looked up): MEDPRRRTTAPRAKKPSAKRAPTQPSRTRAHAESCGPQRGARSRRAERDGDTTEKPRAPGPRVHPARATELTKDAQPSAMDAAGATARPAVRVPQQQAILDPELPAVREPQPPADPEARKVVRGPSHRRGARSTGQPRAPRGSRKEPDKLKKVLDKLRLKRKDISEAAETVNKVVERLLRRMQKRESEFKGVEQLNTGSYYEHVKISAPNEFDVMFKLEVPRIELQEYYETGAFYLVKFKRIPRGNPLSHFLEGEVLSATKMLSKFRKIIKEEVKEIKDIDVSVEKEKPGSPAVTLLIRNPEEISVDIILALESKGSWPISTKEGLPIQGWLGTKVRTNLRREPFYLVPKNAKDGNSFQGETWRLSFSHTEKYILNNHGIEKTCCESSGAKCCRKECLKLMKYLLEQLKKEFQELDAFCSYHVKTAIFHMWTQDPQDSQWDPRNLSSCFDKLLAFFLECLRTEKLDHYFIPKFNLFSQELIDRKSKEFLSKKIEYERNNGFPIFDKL
Starred values were filed as active, the others as inactive; ! = a repeat was not active. Shown is part of a subset that was picked to be rich in hits.

SMILES	mcGAS MS inh
CC(CCc1ccco1)NC(=O)c1cccc(S(=O)(=O)N(C)C)c1 (stereo not given)	-3
CS(=O)(=O)c1nnnn1-c1ccccc1Cl	21
O=C(O)CN1C(=O)/C(=C2/C(=O)N(CC(=O)O)c3ccccc32)SC1=S	4
CC(C)n1nccc1NC(=O)COc1ccccc1C#N	3
COC(=O)C1CCCCN1C(=O)CCc1nnc(CCc2ccc(OC)cc2)o1 (stereo not given)	-12
CN(CCOc1ccccc1)Cc1nc(-c2ccccc2)no1	-5
Cc1nc2c3ccccc3ncn2n1	-2
Cc1ccc(-n2nnnc2NCC2CCN(CC(F)(F)F)C2)cc1 (stereo not given)	5
O=C1C2Sc3[nH]c(=O)sc3C(c3ccc(O)cc3)C2C(=O)N1c1ccc(Cl)cc1 (stereo not given)	0
CC(=O)Oc1ccccc1CN1C(=O)C(C)(C)ON=C1c1ccc(C(F)(F)F)cc1	-13
C#CCNC(=O)CN1CCCN(S(=O)(=O)CC(C)CCC)CC1 (stereo not given)	1
CC(C)(C)OC(=O)Nc1ccncc1C(=O)c1ccccc1	-21
CSC1(CNC(=O)c2ccc(Oc3ccccc3)nc2)CCOCC1	-13
Cc1cc2nc(-c3ccccc3)c(=O)n(C)c2cc1C	2
COc1cccc2c1C(=O)c1c(O)c3c(c(O)c1C2=O)C[C@@](O)(C(C)=O)C[C@@H]3OC1CC(N)C(O)C(C)O1 (stereo not given in full)	93*
O=C(CCc1ccccn1)Nc1cc(C(F)(F)F)ccc1O	-10
Cc1nn(CC(C)C)c(C)c1CC(=O)OC(C)C(=O)Nc1ccccc1F (stereo not given)	-22
CCCn1c(N)c(C(=O)CSc2nncn2C)c(=O)[nH]c1=O	-8
CCOC(=O)c1ccc(NC(=O)CSc2nnc(NC(=O)c3c(F)cccc3F)s2)cc1	-3
O=S(=O)(O)c1cc(N=C=S)ccc1/C=C/c1ccc(N=C=S)cc1S(=O)(=O)O	98*
CCOc1cc(C)ccc1NC(=O)CN1Cc2ccccc2C1	-8
O=C1CCCN1CCCC(=O)N1CC[C@@H](c2ccc3c(c2)OCO3)[C@H](O)C1	-35
O=C(CN1C(=O)NC2(CCCC2)C1=O)OCc1nc2scc(-c3ccco3)c2c(=O)[nH]1	4
COC(=O)Oc1cc2oc(=O)sc2cc1Br	2
Clc1ccc(Oc2ccnc3cc(Cl)ccc23)cc1	-4
SMILES	mcGAS MS inh
Cc1cc(O)cc(O)c1C(=O)O	46
COc1ccc2cc(CNC(=O)NC(C)c3ccc(F)c(F)c3)ccc2c1 (stereo not given)	2
CCCC1(CNC(=O)c2c(C)oc3ncn(C)c(=O)c23)CCC1	-9
CC(C)(C(=O)Nc1ccc(F)cc1)c1ccc2c(c1)OCCO2	0
CCNC(=O)NCCC12CC3CC(CC(C3)C1)C2	-18
O=C(NCCc1cccs1)c1ccc(Nc2cccc(C(F)(F)F)c2)nc1	5
Cc1nn(Cc2ccccc2)c(C)c1CNC(=O)CCl	-20
O=C(COc1cccc(F)c1)Nc1c(F)cccc1F	-2
CC(C)C(NS(=O)(=O)c1cccc(Cl)c1)C(=O)N1CCN(c2ccccc2)CC1 (stereo not given)	-5
Nc1nnc(Sc2ncc([N+](=O)[O-])s2)s1	67*
COC(=O)C1=C(C)NC(C)=C(C(=O)OC)C1c1ccccc1[N+](=O)[O-]	73*!
COC(=O)C(=Cc1cc(C)n(CC(F)(F)F)c1C)C(C)=O	-12
O=c1c(O)cccc2cc(O)c(O)c(O)c12	65*
O=S(=O)(c1ccccc1NC(C1CC1)C1CC1)C(F)(F)F	-19
C=CCN=Cc1c(C(F)(F)F)[nH]n(-c2nc3ccccc3s2)c1=O	-15
CCN1CC(C(=O)Nc2ccccc2C(C)C)CC1=O (stereo not given)	3
N#CCC(=O)NC1CCCCC1	-2
CCc1ccc(-n2nc(C(=O)O)c3c2CCC3)cc1	-2
N#Cc1c(Cl)nsc1N1CCC(C(=O)NCCc2ccccc2F)CC1	-1
CCN(CC)CCNC(=O)c1cnc(C(C)(C)C)s1	-20
O=S(=O)(c1ccccc1O)C(F)(F)F	-13
CC1CCCN(C(=O)c2ccc(Br)o2)C1 (stereo not given)	54
S=C(NCc1ccco1)NC1CCSc2ccccc21 (stereo not given)	0
Cc1nc2ccccc2c(C)c1CC(=O)NCCCn1ccnc1	-7
Cc1c(Cc2ccc(Cl)cc2)c(=O)n2c([nH]c3ccccc32)c1C#N	-2
SMILES	mcGAS MS inh
Cc1cc(C(=O)NNC(=O)C=Cc2ccco2)c(C)o1	67*
CCCn1c(=O)n(CCC(=O)N2CCCn3ncnc32)c2ccccc21	-12
CC(SCC(=O)N(CCC#N)CCC#N)c1ccc(F)cc1 (stereo not given)	-3
CN(CC(=O)Nc1ccc(N2CCOCC2)cc1)C(=O)COc1ccccc1C#N	69*
N#Cc1cccc(N/N=C2\CCn3cccc32)c1	-7
CCOC(=O)N(C)CC(=O)Nc1cnc(C(C)(C)C)nc1	-6
CC(C)c1cc(C2CCN(C(=O)c3nc(C(C)C)cs3)CC2)[nH]n1	-25
CSC1(CNc2ccc(Br)cn2)CCOCC1	71*
CCOc1ccc2nc3cc(N)ccc3c(N)c2c1	92*!
Cc1cc2nc3c(=O)[nH]c(=O)nc-3n(CC(O)C(O)C(O)CO)c2cc1C (stereo not given)	4
CCc1nc2n(n1)CCCC2NC(=O)C1(Cc2ccccc2)CCC1 (stereo not given)	-5
CC(C)c1nc2oc3ccccc3c(=O)c2c(=O)n1-c1ccccc1	-7
C(=C\c1ccccc1)/CN1CCC(n2cc(-c3ccsc3)nn2)CC1	-20
S=c1nc(-c2ccccc2)[nH]n1CN1CCc2ccccc2C1	77*
Cc1nn(CC(=O)c2ccc(Cl)cc2Cl)c(C)[n+]1N	-14
COc1ccc(-c2ccccc2NC(=O)C2CCCN(Cc3ccc(C)s3)C2)cc1 (stereo not given)	-2
O=C(O)c1ccc(N=Nc2c(-c3ccccc3)[nH]n(-c3ccc([N+](=O)[O-])cc3)c2=O)cc1	76*
CC(=O)Nc1nc2nc(C)c(C)c(=O)n2[nH]1	-12
COc1cccc(C(=O)Nn2cnc3c(cnn3-c3ccccc3)c2=O)c1	-6
COc1ccc(C(=O)Nc2ccnn2C2CCN(C(=O)C3=CCCC3)CC2)cc1	4
O=C1OC(/C=C/c2cccc(Cl)c2Cl)=NC/1=C\c1ccc([N+](=O)[O-])cc1	71*
CCOC(=O)c1cccc2c1-c1ccccc1/C2=N/O	-16
COc1ccc(C(C)NCC(O)COc2ccc(Cl)cc2Cl)cc1F (stereo not given)	-8
CS(=O)(=O)c1ncc2c(n1)c(=O)c(C#N)c1[nH]c3ccccc3c(=O)n12	67*
Cc1ccc(C(=O)OC(C)C(C)(C)C#N)cc1Cl (stereo not given)	-4
COCCS(=O)(=O)N(Cc1ccco1)c1ccc(F)cc1F	-48
Cc1ccsc1S(=O)(=O)N1CCOC2(CNCCOC2)C1 (stereo not given)	-23
O=C(CSc1nnnn1C1CC1)c1cc2cc(Cl)ccc2o1	7
Cc1ccc(C(=O)c2nc3c(n2O)CCCCC3)cc1	90*
O=C1CC(C(F)(F)F)N(C(=O)COC(=O)c2cccc(OCC3CCCO3)c2)c2ccccc2N1 (stereo not given)	94*

Screening data (PubChem)
